# This is a sample that favours compounds with a hit; in the whole collection about 8.7% have one here.
# Pf growth 48h – P. falciparum growth inhibition at 48 hours (one generation); P. falciparum luciferase growth in erythrocytes, 48 h; Potency, µM (series often up to 28.7 µM), usual class: inhibitors; 310,000 compounds, 5.9% hits; AID 504832
#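 Luciferase-expressing P. falciparum in infected erythrocytes (2% hematocrit, 0.1% parasitemia final) in RPMI 1640/0.5% Albumax were exposed to compound for 48 hours at 37 C, 5% CO2; growth read as luminescence.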
# Vaccinia Venus – vaccinia inhibition (Venus reporter) | Vaccinia virus Venus reporter expression, fluorescence | 330,000 compounds, 0.46% hits | Potency, µM (doses to about 36.5 µM), most hits filed as inhibitors; calls by dose curve; tested in A549 cells; further: nearly all actives have a fitted effect of over 30% in size
# Pf growth 96h – P. falciparum growth inhibition at 96 hour, primary screen for plastid delayed-death inhibitors; P. falciparum luciferase reporter growth, 96 h; Potency, µM (highest dose often 28.7 µM), most hits filed as inhibitors; 320,000 compounds, 6.9% hits; AID 504834
#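 Cell-based qHTS: luciferase-tagged P. falciparum in erythrocytes (2% hematocrit, 0.05% parasitemia final) incubated with compounds for 96 hours, 37 C, 5% CO2; luciferase detection reagent then added and luminescence measured.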
# AMA1-RON2 inh – inhibitors of Plasmodium falciparum AMA1-RON2 interaction. AlphaScreen AMA1-biotinylated RON2 peptide binding. Potency, µM (highest dose often 58.2 µM), hits mostly inhibitors. 360,000 compounds, 0.2% hits; further: nearly all actives have a fitted effect of over 45% in size
#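 AMA1 (3D7) with his tag at 25 nM final met compounds first, then biotinylated RON2 peptide at 25 nM; detection used donor plus acceptor beads, 10 µg/mL apiece, read by AlphaScreen after 30 min at room temperature.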
# VACV mCherry inh – vaccinia inhibition (mCherry reporter) | Potency, µM (series often up to 36.5 µM), actives largely listed as inhibitors | 310,000 compounds, 0.63% hits | Vaccinia virus mCherry reporter infection, fluorescence; calls by dose curve; tested in A549 cells; further: nearly all actives have a fitted effect of over 35% in size
# A number is an active result; . = inactive; ? = inconclusive; / = no result shown; [ ] = another dose, or the depositor's remark. Unless noted, the call rests on the fitted dose curve; in most records, active means well fitted curve in the direction sought with a large enough effect; inconclusive means small, poorly fitted or top-dose-only effect, or another doubt; inactive means no such curve, though single readings can be large; an effect the other way counts as inactive or inconclusive.
SMILES,Pf growth 48h,Vaccinia Venus,Pf growth 96h,AMA1-RON2 inh,VACV mCherry inh
COc1cc2c(cc1OC)-c1cc(Nc3ccc(N(C)C)cc3)nc(=O)n1CC2,?,.[7.34 µM],?,?,.[7.34 µM]
Cc1ccc(-c2noc(CSc3nnc(Cc4ccccc4)n3-c3ccc(Cl)cc3)n2)cc1,/,/,9.3µM,.,/
CCn1c(CCCCc2n[nH]c(=S)n2CC)n[nH]c1=S,.,/,.,.,/
Cc1noc(C)c1COc1ccccc1C(=O)NCc1ccccc1Cl,?,.,5.2µM,.,.
Cc1ccnc(NCc2cc(Cl)ccc2O)c1,/,.,/,.,.
CCOC(=O)C1CCCN(C(=O)CN2CCN(Cc3ccc(Cl)cc3)C2=O)C1 (stereo not given),.,.,1.7µM,.,/
CC(C)(C)c1ccc(CSc2nnc(-c3ccccn3)n2Cc2ccco2)cc1,7.38µM,.,/,.,.
CCNC(=O)Nc1nc2ccccc2s1,.,.,.,.,.
CC(C)NC(=O)CSc1nc2ccccc2n1CC(=O)N1CCc2ccccc21,?,.,13µM,.,.
CC(Sc1nc2ccccc2c(=O)n1CC1CCCO1)C(=O)N(C)c1ccccc1 (stereo not given),?,/,?,.,/
CN1C(=O)C(=O)/C(=C(/O)c2ccccc2)C1c1ccc(Br)cc1 (stereo not given),.,/,?,.,/
Cc1ccc(C23CC4CC(CC(C(=O)NC(C)C)(C4)C2)C3)cc1,.,.,9.3µM,.,.
COc1ccc(/C(O)=C2\C(=O)C(=O)N(c3cc(C)on3)C2c2ccc(OC)c(OC)c2)cc1OC (stereo not given),.,.,?,.,.
Cc1cc2ncn(C(=O)N3CCCCC3)c2cc1C,.,.,13.1µM,?,.
Cc1ccccc1NC(=O)c1nn(C)c2c1CS(=O)(=O)c1ccccc1-2,.,/,13µM,.,/
COc1ccc(CCNC(=O)c2cn(C)c3ccc(S(=O)(=O)N4CCOCC4)cc3c2=O)cc1OC,13µM,.,.,.,.
COc1ccc(N(C(=O)c2cnsn2)C(C(=O)NC2CCCCC2)c2ccncc2)cc1 (stereo not given),.,.,?,.,.
CN(CCO)C(=O)c1cn(C2CCCN(Cc3cc4ccccc4s3)C2)nn1 (stereo not given),/,.,/,/,.
CC(NC(=O)c1cn(C)c2ccc(S(=O)(=O)N3CCCC3)cc2c1=O)c1ccccc1 (stereo not given),12µM,/,12µM,.,/
O=C(Cc1ccc(Cl)cc1)NCC(=O)N1CCCCCC1,?,.,11.7µM,.,.
C/C(=N\NC(=O)C1(C)CC1(Br)Br)c1ccc(NC(=O)C2CCC2)cc1 (stereo not given),?,?,5.2µM,.,.
COc1ccc(OC)c(-n2c(-c3ccc(O)cc3O)n[nH]c2=S)c1,?,.,0.0131µM,.,.
COc1ccc(CCNC(=O)CCCCn2c(=O)c3ccccc3n(Cc3cccc(C)c3)c2=O)cc1OC,/,.,/,/,.
CCOC(=O)c1ccc(-c2c(C(=O)OCC)oc3cc(O)c(CC)cc3c2=O)o1,10µM,.,?,.,.
Cc1noc(C)c1COc1ccc(C(=O)OCC(=O)Nc2cccc(S(=O)(=O)N3CCOCC3)c2)cc1,.,.,5.22µM,.,.
SMILES,Pf growth 48h,Vaccinia Venus,Pf growth 96h,AMA1-RON2 inh,VACV mCherry inh
CN(C)c1ccc2nc3c(=O)[nH]c(=O)nc-3n(CC(O)C(O)C(O)CO)c2c1 (stereo not given),4.1µM,.,.,.,.
Cc1ccc(OCC(=O)Nc2c(C(=O)c3ccc(Cl)cc3)oc3ccccc23)cc1C,/,.,/,/,.
Cc1ccc2nc(CN3CCN(S(=O)(=O)c4ccccc4)CC3)oc2c1,/,.,/,/,.
O=c1ccc2ccccc2c2ccccc12,/,.,/,.,.
COc1ccccc1N1CCN(C(=O)c2ccc(NS(=O)(=O)c3ccc(C)cc3)cc2)CC1,?,.,.,.,.
COc1cc(C(=O)NC(c2ccccc2Cl)c2cc(Cl)c3cccnc3c2O)cc(OC)c1OC (stereo not given),/,.,/,/,11µM
COC(=O)/C(=C\c1ccc(O)cc1)c1nc2ccccc2[nH]1,.,.,.,.,.
COc1cc(OC)c(NC(=O)Nc2ccc3c(c2)N(C)C(=O)c2ccccc2S3)cc1Cl,/,?,/,/,.
CCOC(=O)c1c(Oc2ccc(OC)cc2)nnc(-c2ccccc2)c1-c1ccccc1,/,.,/,/,.
COc1ccccc1N1C(=O)N(C(C)=O)C2C1Nc1ccccc1N2C (stereo not given),4.7µM,.,?,.,?
O=C(NC(=S)Nc1ccc2c(c1)OCO2)c1ccc(Cl)cc1,.,.,.,.,.
Cc1ccc2nc(CSc3nnc(NC(=O)COc4ccccc4)s3)cc(=O)n2c1,/,.,/,/,.
CCOC(=O)CCC(NC(=O)c1ccc(NCN2C(=O)c3ccccc3C2=O)cc1)C(=O)OCC (stereo not given),/,.,4.1µM,.,/

# Source: PubChem BioAssay (National Center for Advancing Translational Sciences (NCATS))
